# Results reported in PubChem BioAssay AID1863 (Southern Research Specialized Biocontainment Screening …, 2009).
# Values joined by “and” are separate entries in the source; they are usually repeats but may differ in a detail not shown here. Identical values can stand only once. The whole screen tested about 300,000 compounds, of which about 480 (0.16%) were called active.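 How the source made its calls: active means inhibition over 29.93%, a cutoff 3 SD above the screen mean, later confirmed by dose response; inconclusive means inhibition over 29.93% but no dose response follow-up; inactive means inhibition at most 29.93% or unconfirmed.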 Only a sample is shown. Entries with a potency or affinity are not part of this list.
# Assay: PhoP-dependent GFP reporter repression – Salmonella Typhimurium, primary screen (AID 1863);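 further: 0% = low Mg2+ inducing control and 100% = high Mg2+ repressing control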
# Conditions: S. Typhimurium PhoP-regulated promoter GFP reporter, 4 h; at 50 µM; hits give high values
row,SMILES,inhibition
1,Cc1ccc(N2CC(C(=O)Nc3ccccc3C(=O)NC3CCCCC3)CC2=O)cc1 (stereo unspecified),3.33% (inactive)
2,CC(NC(=O)CCNC(=O)c1ccccc1Cl)C1CC2CCC1C2 (stereo unspecified),10.5% (inactive)
3,Cc1cccc(Nc2cc(=O)[nH]c(=O)[nH]2)c1C,11.8% (inactive)
4,Nc1ncnc2c1ncn2[C@@H]1O[C@H](CO)[C@@H](O)[C@H]1O,3.62% (inactive)
5,NC(=O)c1ncn([C@@H]2O[C@H](CO)[C@@H](O)[C@H]2O)c1O,2.19% (inactive)
6,Nc1ccn([C@@H]2O[C@H](CO)[C@@H](O)C2O)c(=O)n1 (stereo partly specified),-5.08% (inactive) and -1.41% (inactive)
7,Nc1nc(Cl)nc2c1ncn2[C@@H]1O[C@H](CO)[C@@H](O)[C@H]1O,-6.56% (inactive) and 6.76% (inactive)
8,Nc1ccn([C@@H]2O[C@H](CO)[C@@H](O)[C@@H]2O)c(=O)n1,-7.73% (inactive) and -0.16% (inactive)
9,Nc1cnn(C2OC(CO)C(O)C2O)c(=O)n1 (stereo unspecified),-3.56% (inactive)
10,Cc1cc(C)c(NC(=O)CNC(=O)CN2C(=O)NC3(CCCc4ccccc43)C2=O)c(C)c1 (stereo unspecified),0.74% (inactive)
11,Cc1cccc(Nc2nccc(N(C)C)c2C#N)c1,-5.86% (inactive)
12,COc1ccc(-c2noc(CCC(=O)NCCN3CCN(c4ccccc4F)CC3)n2)cc1,-6.34% (inactive)
13,O=C(Nc1cccc2ccccc12)N1CC=C(c2ccccc2)CC1,8.64% (inactive)
14,CC(CN1CCCCC1)C(=O)NN (stereo unspecified),2.4% (inactive)
15,O=C(CNC(=O)c1ccccc1F)N/N=C/c1cn[nH]c1-c1ccccc1,-11.6% (inactive)
16,Cc1cc(OCC(=O)OCC(=O)N(C)c2c(N)n(Cc3ccccc3)c(=O)[nH]c2=O)ccc1Cl,-6.01% (inactive)
17,O=C(NCC1CCCO1)c1cccnc1Nc1ccccc1F (stereo unspecified),8.77% (inactive)
18,CC1=C(C(=O)Nc2cccc([N+](=O)[O-])c2)C2(CCC(C)CC2)OC1=O (stereo unspecified),-3.06% (inactive)
19,O=C(Cc1ccc(-n2c(=O)[nH]c3ccsc3c2=O)cc1)NCc1cccnc1,0.29% (inactive)
20,CNC(=S)Nc1cc(C(F)(F)F)ccc1Cl,4.05% (inactive)
21,COc1cc(/C=C/C(=O)O)ccc1O,-9.92% (inactive)
22,COc1cc(/C=C/C(=O)CC(=O)/C=C/c2ccc(O)c(OC)c2)ccc1O,8.28% (inactive)
23,O=C(Cn1c(=O)oc2cc(S(=O)(=O)N3CCCC3)ccc21)Nc1ccccc1Br,-3.67% (inactive)

row,SMILES,inhibition
1,CCNc1nc(NC(C)C)nc(OCC)n1,-7.28% (inactive)
2,CCO[C@@H]1OC(C(=O)N2CCN(Cc3ccc4c(c3)OCO4)CC2)=C[C@H](C2CCCCC2)[C@H]1CCCO,2.5% (inactive)
3,CCCCCCCNC(=O)C1(CC2CC(c3ccc(Cl)cc3)=NO2)CCN(C(=O)C2(C)CC2)CC1 (stereo unspecified),-5.4% (inactive)
4,CCCCCCCNC(=O)C1(CC2CC(c3cccc(Br)c3)=NO2)CCN(C(=O)OC(C)(C)C)CC1 (stereo unspecified),-0.33% (inactive)
5,CCCCCCCNC(=O)C1(CC2CC(c3ccccc3)=NO2)CCNCC1 (stereo unspecified),0.18% (inactive)
6,CCCCCCCNC(=O)C1(CC2CC(c3cccc(Br)c3)=NO2)CCN(C(=O)C2CCCC2)CC1 (stereo unspecified),12.9% (inactive)
7,Cc1ccccc1C(=O)Nc1ccccc1NC(=O)c1ccccc1Br,-5.42% (inactive)
8,CCc1nc(C)cn1S(=O)(=O)c1cc(Br)ccc1OC,1.41% (inactive)
9,COC(CNC(=O)C(=O)NCC1OCCN1C(=O)c1ccc(Cl)cc1)OC (stereo unspecified),12.8% (inactive)
10,CC(C)C[C@H](NC(=O)N1CCn2c1nc1ccccc12)C(=O)NCc1ccco1,-1.56% (inactive)
11,CCn1ncc([N+](=O)[O-])c1C(=O)Nc1ccc(C)c(C)c1,-7.66% (inactive)
12,CN(C)c1ccc2nc3ccc(=[N+](C)C)cc-3sc2c1,-2.55% (inactive)
13,Cc1cc2nc(N)sc2cc1C,3.73% (inactive)
14,CC1(C)Cn2c(nnc2-c2ccccc2)S1,-3.09% (inactive)
15,O=c1[nH]c2ccccc2c(O)c1-c1ccccc1,1.77% (inactive)
16,CC[n+]1ccccc1/C=C/c1ccc(N(C)C)cc1,-19.2% (inactive)
17,CN(C)c1ccc(/C=C/c2cccc[n+]2[O-])cc1,-8.32% (inactive)
18,CN(C)c1ccc(/C=C/c2ccc3ccccc3n2)cc1,0.11% (inactive)
19,CC[n+]1c(/C=C/c2ccc(OC)c(OC)c2)ccc2ccccc21,-6.54% (inactive)
20,C[n+]1c(/C=C/c2ccc(O)cc2)ccc2ccccc21,18.4% (inactive)
21,CN(CCCS(=O)(=O)[O-])c1ccc(/C=C/c2ccc3ccccc3[n+]2C)cc1,0.91% (inactive)
22,Cc1ccc(-n2ccnc(SCC(=O)NC3CCCC3)c2=O)cc1Cl,-4.24% (inactive)
23,COc1ccc(OC)c(NC(=O)C2CCN(C(=O)c3cccs3)CC2)c1,2.52% (inactive)

row,SMILES,inhibition
1,O=C(c1cc(F)ccc1F)C1CCCN(C(=O)c2ccco2)C1 (stereo unspecified),-3.85% (inactive)
2,COc1ccccc1N1CCN(C(=O)Nc2cccc(Cl)c2)CC1,-5.86% (inactive)
3,Cc1c(OCC(=O)NC(Cc2ccc(Cl)cc2)C(=O)O)ccc2c(-c3ccccc3)cc(=O)oc12 (stereo unspecified),-1.09% (inactive)
4,COc1cc(/C=C2/CC(C)OC2=O)c([N+](=O)[O-])cc1OC (stereo unspecified),0.79% (inactive)
5,Cc1ccsc1C(C(=O)NCc1ccccc1)N(C(=O)c1csnn1)c1ccccc1 (stereo unspecified),12.3% (inactive)
6,CCc1c(C)nc(N)c(C#N)c1-c1ccccc1,4.1% (inactive)
7,O=C1CC(c2ccccc2)CC(O)=C1C=Nc1ccccc1 (stereo unspecified),-10.4% (inactive)
8,COc1ccc(C)cc1NC(=O)NNC(=O)C1CCC(C(C)(C)C)CC1 (stereo unspecified),-7.11% (inactive)
9,CSc1ccc(CN(C)CC(=O)NCc2ccccc2)cc1,-8.5% (inactive)
10,O=C(c1cc2nc(-c3ccco3)cc(C(F)(F)F)n2n1)N1CCN(c2ccc(F)cc2)CC1,-5.29% (inactive)
11,CCCCCCCC[n+]1cccc2c3ccccc3ccc21,0.34% (inactive)
12,CCCCCCCCC[n+]1cccc2c3ccccc3ccc21,-3.12% (inactive)
13,CCCC[n+]1c2ccccc2cc2ccccc21,20.6% (inactive)
14,CCCCC[n+]1cccc2c3ccccc3ccc21,-3.43% (inactive)
15,Cc1cc(-n2cc(Br)c(=O)[nH]c2=O)nc(-c2ccccc2)n1,-4.05% (inactive)
16,O=C(C1CCC1)N1CCc2cc(S(=O)(=O)NCCN3CCN(c4ccccc4F)CC3)ccc21,13.8% (inactive)
17,Cc1cc(C)cc(NC(=O)CC2NCCNC2=O)c1 (stereo unspecified),-1.2% (inactive)
18,O=C(CC1CCS(=O)(=O)C1)Nc1ccc[nH]c1=O (stereo unspecified),-5.21% (inactive)
19,Cc1sc2cc3c(c(C(=O)c4ccccc4)[n+]2c1C)-c1cccc2cccc-3c12,-2.96% (inactive)
20,Cc1sc2ccccc2[n+]1CC(=O)c1ccccc1,2.11% (inactive)
21,CCn1cc(C(=O)NCCC(C)C)c(=O)c2cc(F)c(N3CCN(C)CC3)cc21,8.97% (inactive)
22,CCn1cc(C(=O)NCC(C)C)c(=O)c2cc(F)c(N3CCN(C(=O)c4ccco4)CC3)cc21,5.43% (inactive)
23,CCn1cc(C(=O)N[C@H](C)c2ccccc2)c(=O)c2cc(F)c(N3CCN(C)CC3)cc21,4.39% (inactive)

row,SMILES,inhibition
1,CCn1cc(C(=O)NN)c(=O)c2cc(F)c(N3CCN(C)CC3)cc21,3.03% (inactive)
2,CCCNC(=O)c1cn(CC)c2cc(N3CCN(C(=O)c4ccco4)CC3)c(F)cc2c1=O,-3.25% (inactive)
3,COc1ccc(CC2(CO)CCN(C(C)COc3ccccc3)CC2)cc1 (stereo unspecified),-5.24% (inactive)
4,O=C(NC(=S)Nc1ccc(S(=O)(=O)Nc2ncccn2)cc1)c1ccc(Br)cc1,-1.85% (inactive)
5,Cc1cccc(NC(=O)c2cc(NC(=O)C3CC=CCC3C(=O)O)ccc2N2CCOCC2)c1 (stereo unspecified),13.8% (inactive)
6,CCN(CC(=O)Nc1c(F)cccc1F)C(=O)C1(c2ccccc2)CC1,-5.13% (inactive)
7,CCC(=O)c1cn(CC(=O)NCc2cccnc2)c2ccccc12,3.99% (inactive)
8,Cc1cc(C)cc(OC(=O)CCN2C(=O)C3C4C=CC(C5CC45)C3C2=O)c1 (stereo unspecified),1.31% (inactive)
9,CCOc1ccc2nc(NC(=O)C3CCN(S(=O)(=O)c4cnc[nH]4)CC3)sc2c1,1.27% (inactive)
10,CN(C)c1cccc(C(=O)OCC(=O)N2CCc3ccccc3C2)c1,-2.35% (inactive)
11,CC1CCN(c2nc3c(c(=O)n(C)c(=O)n3C)n2Cc2ccccc2)CC1,0.23% (inactive)
12,O=[N+]([O-])c1ccc(NC(=S)NCC(c2cccnc2)N2CCOCC2)cc1 (stereo unspecified),-4.57% (inactive)
13,CCCCNC(=O)c1cn(CC)c2cc(N3CCN(C(=O)c4ccco4)CC3)c(F)cc2c1=O,-7.68% (inactive)
14,CCCCCNC(=O)c1cn(CC)c2cc(N3CCN(C)CC3)c(F)cc2c1=O,4.54% (inactive)
15,C/C(=N\OC(=O)c1ccc(F)cc1)c1ccc(F)c(F)c1,-1.74% (inactive)
16,O=C(OCc1ccc(COC(=O)c2ccccn2)cc1)c1ccccn1,-1.35% (inactive)
17,CCOC(=O)C1CCCN(Cc2sccc2C)C1 (stereo unspecified),7.84% (inactive)
18,C[C@H](NC(=O)C1CCN(S(=O)(=O)c2ccccc2)CC1)C(=O)NCc1cccc(C(F)(F)F)c1,-1.18% (inactive)
19,COC(=O)n1c(=O)oc2cc(S(=O)(=O)N3CCOCC3)ccc21,7.81% (inactive)
20,CN(C)C(=O)CN1C(=O)c2cccc3cccc1c23,8.86% (inactive)
21,O=C(Nc1ccc2ncccc2c1)c1cc(Cl)ccc1Cl,0.12% (inactive)
22,O=C(NCc1ccccc1)C(c1cccnc1)N(C(=O)c1ccccn1)c1ccc(F)cc1 (stereo unspecified),2.95% (inactive)
